HBB splice mod: modulators of hemoglobin beta chain splicing; HBB splicing reporter cell assay, activation; EGFP reporter with mutant IVS2-654 intron; response scale: normalised to 500 nM splice-correcting PNA; Potency, µM (series often up to 46.1 µM), inactives show top-dose activation, usual class: activators; 65,000 compounds, 0.06% hits; further: potency means the concentration at half of the fitted maximal effect; 0% is about no effect
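HeLa cells stably expressing EGFP interrupted by mutant beta-globin intron 2 (IVS2-654), 500/well in 2% FCS. Treated with compound for 2 days at 37C. Splicing correction scored as total well GFP intensity (488 nm excitation, 500-520 nm emission); 500 nM antisense PNA served as control.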
UbGFP stabilizer: proteasome inhibitors stabilizing ubiquitin-GFP reporter. 67,000 tested, under 10 active. AID 526. Potency, µM (doses to about 45.9 µM), inactives show at the highest dose activation (GFP accumulation), most hits filed as activators. Ubiquitin-GFP reporter cells, proteasome inhibition, GFP fluorescence; response scale: untreated = 0%, 10 µM MG-132 = 100%; active means well fitted activation curve with a large enough effect, not every such curve was filed as active; inconclusive means small, poorly fitted or top-dose-only effect, or another doubt; inactive means no such curve, though single readings can be large or run the other way; further: potency means the concentration at half of the fitted maximal effect
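U2OS cells expressing ubiquitin(G76V)-GFP, seeded overnight in 0.5% FBS medium, then treated 4 hr at 37 C across 46 uM to 2.9 nM. GFP-positive cells counted by laser cytometry (488 ex/515 em); %activity scaled between basal and 10 uM MG-132.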
GBA activity: human lysosomal glucosylceramidase modulation | P04062 | purified enzyme, resorufin glucoside fluorescence (screen aimed at inhibitors), 20 min | Potency, µM | 48,000 compounds, 1.1% hits; in the data active means potency below about 15 µM; inconclusive means mostly about 16 µM to 33 µM;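 further: potency means the concentration at half of the fitted maximal effect; the screen sought inhibitors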
Target sequence (P04062 whole entry, looked up): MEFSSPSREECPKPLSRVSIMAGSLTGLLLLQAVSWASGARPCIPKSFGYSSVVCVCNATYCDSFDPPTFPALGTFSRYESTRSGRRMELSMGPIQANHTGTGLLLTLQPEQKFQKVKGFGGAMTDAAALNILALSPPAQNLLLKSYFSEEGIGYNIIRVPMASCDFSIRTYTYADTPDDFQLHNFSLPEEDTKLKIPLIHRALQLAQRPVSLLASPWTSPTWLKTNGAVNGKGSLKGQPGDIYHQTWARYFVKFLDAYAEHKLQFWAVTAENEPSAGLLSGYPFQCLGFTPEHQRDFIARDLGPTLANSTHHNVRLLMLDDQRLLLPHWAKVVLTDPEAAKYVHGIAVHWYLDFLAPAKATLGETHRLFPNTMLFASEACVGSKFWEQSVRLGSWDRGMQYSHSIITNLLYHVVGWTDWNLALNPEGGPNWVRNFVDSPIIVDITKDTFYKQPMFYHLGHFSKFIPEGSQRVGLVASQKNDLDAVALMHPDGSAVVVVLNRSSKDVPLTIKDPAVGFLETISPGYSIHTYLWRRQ
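Normal human glucocerebrosidase (0.2 nM final) was assayed with resorufin β-D-glucopyranoside (30 uM final) in 50mM citric acid/KH2PO4, 10mM sodium taurocholate, 0.01% tween-20, pH 5.9. Compounds were titrated; fluorescence (Ex 548, Em 600) read after 20 min at RT.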
USP2a inh: USP2a (human) protease inhibition. USP2a enzymatic assay, qHTS inhibition. AID 927. 60,000 compounds, 0.1% hits. Potency, µM (titrated, usually from 38.3 µM), for inactives: at the top dose activity change, negative = inhibition, actives largely listed as inhibitors. O75604; further: potency means the concentration at half of the fitted maximal effect; nearly all actives have a fitted effect of over 60% in size
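Inhibition is measured in a cell-free coupled assay with 20 nM USP2 core, 20 nM Ub-PLA2 and 20 uM NBD C6-HPC, 2.5 h incubation. Activity normalized to NEM control.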
GFP derepression: epigenetic GFP locus derepression in mouse cells | mouse C127i GFP locus derepression, cytometry, 30 h | Potency, µM (titrated, usually from 46.1 µM), for the others: top-dose GFP derepression (activation) | 68,000 compounds, 0.09% hits; further: % of control where 0% means no effect
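Locus derepression in mouse mammary C127i cells whose integrated CMV-GFP reporter is normally silent; GFP expression after 30 h compound treatment was quantified by counting fluorescent cells.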
* = called active by the depositor; [ ] = another dose, or the depositor's remark. Only a selection was taken, and hits are over-represented in it overall. Unless noted, the call rests on the fitted dose curve; in most records, active means well fitted curve in the direction sought with a large enough effect; inconclusive means small, poorly fitted or top-dose-only effect, or another doubt; inactive means no such curve, though single readings can be large; an effect the other way counts as inactive or inconclusive.

How did CC(C)(C)OC(=O)N1CC=C2C(C#N)=C(N)C(C#N)(C#N)C(c3cccs3)C2C1 (configuration not stated) do in these assays?
HBB splice mod: 0%[57.5 µM]; UbGFP stabilizer: 0%; GBA activity: inconclusive; USP2a inh: 19%; GFP derepression: 1%

What do the screens show for `COc1cccc(Cn2c(=O)c(-c3cccc(C#N)c3)nc3cnc(Nc4ccccc4)nc32)c1`?
HBB splice mod: 5%; UbGFP stabilizer: 0%; USP2a inh: 227%; GFP derepression: 0%[9.22 µM]

What do the screens show for `CCOC(=O)c1c(C)[nH]c(C(=O)COC(=O)CCC(=O)c2ccc3c(c2)OCCO3)c1C`?
HBB splice mod: 0%[57.5 µM]; UbGFP stabilizer: 2%; GBA activity: 11*; USP2a inh: 28%; GFP derepression: 3%

What do the screens show for `CC1CCCC(NC(=O)c2ccc3c(=O)n(CC4CCCO4)c(=O)[nH]c3c2)C1C` (configuration not stated)?
HBB splice mod: -3%; UbGFP stabilizer: -13%; GBA activity: 1.6*; USP2a inh: 21%; GFP derepression: 0%

How did COC(=O)C1=C(C)N(Cc2ccccc2)C2=C(C(C)=O)C(c3ccccc3)[C@@](O)(C(=O)OC)C(=O)N2C1c1ccccc1 (some centres not stated) do in these assays?
HBB splice mod: 0%[9.22 µM]

What do the screens show for `Cc1cccc(-n2c(O)c(C=Nc3ccc4c(c3)OCO4)c3ccccc3c2=O)n1`?
HBB splice mod: -3%; UbGFP stabilizer: 1%; GBA activity: >77; USP2a inh: 22%; GFP derepression: -4%

What do the screens show for `O=C(NCCN1CCOCC1)NC1(C(F)(F)F)Oc2ccc(Cl)cc2O1` (configuration not stated)?
HBB splice mod: 0%[57.5 µM]; UbGFP stabilizer: -3%; GBA activity: 9.8*; USP2a inh: 6%; GFP derepression: 0%

What do the screens show for `O=C(CSc1nc2nc(-c3cccs3)cc(C(F)(F)F)c2c(=O)[nH]1)NCc1ccco1`?
HBB splice mod: 0%[57.5 µM]; UbGFP stabilizer: -3%; USP2a inh: 2µM*; GFP derepression: 0%

What do the screens show for `CNc1ncnc(Sc2nc(N)nc3nc[nH]c23)c1[N+](=O)[O-]`?
HBB splice mod: inconclusive; UbGFP stabilizer: -3%[9.17 µM]; GFP derepression: 3%[9.22 µM]

What do the screens show for `COc1ccc(NC(=O)N2CCCC3(CCN(C(C)=O)CC3)C2)cc1`?
HBB splice mod: 6%; UbGFP stabilizer: -3%; USP2a inh: -3%; GFP derepression: 0%[9.22 µM]

How did Nc1nc(-c2cccnc2)nn1C(=O)c1ccco1 do in these assays?
HBB splice mod: -1%; UbGFP stabilizer: -3%; GBA activity: >77; USP2a inh: -9%; GFP derepression: 0%

What do the screens show for `O=C(c1ccncc1)N1CCC[C@@]2(CCN(Cc3ccccc3)C2)C1`?
HBB splice mod: 2%; UbGFP stabilizer: 0%; USP2a inh: 13%; GFP derepression: 14%[9.22 µM]

Results for C[C@H]1[C@H](O)[C@@H](C)C=CC=CC=CC=CC=CC=CC=C[C@H](O[C@@H]2O[C@@H](C)[C@H](O)[C@@H](N)[C@@H]2O)C[C@@H]2O[C@](O)(C[C@@H](O)C[C@@H](O)[C@@H](O)CC[C@@H](O)C[C@@H](O)CC(=O)O[C@H]1C)C[C@H](O)[C@H]2C(=O)O ?
HBB splice mod: 1%[9.22 µM]; UbGFP stabilizer: 3%[9.17 µM]; GFP derepression: 0%[9.22 µM]

What do the screens show for `O=S(=O)(Nc1cc(Cl)ccc1N1CCCCC1)c1cccs1`?
HBB splice mod: 0%; UbGFP stabilizer: -6%; GBA activity: 15*; USP2a inh: 26%; GFP derepression: 1%

Results for Cc1ccc(Nc2nc(N)nc(CN3CCCCCC3)n2)c(C)c1 ?
HBB splice mod: 1%; UbGFP stabilizer: 5%; USP2a inh: 23%; GFP derepression: -4%

How did O=C(CSc1nc2ccccc2o1)c1ccc2c(c1)OCCO2 do in these assays?
HBB splice mod: 0%; UbGFP stabilizer: 3%; GBA activity: 14*; USP2a inh: -3%; GFP derepression: 0%

Results for Cn1c(=O)[nH]c(=O)c2c1nc(N1CCCCCC1)n2CCN1CCCCCC1 ?
HBB splice mod: 0%[57.5 µM]; UbGFP stabilizer: 4%; GBA activity: 11*; GFP derepression: 0%

What do the screens show for `Cc1cnc(CNc2nc(-c3ccc(C(=O)N(C)C)cc3)nc3ccccc23)cn1`?
HBB splice mod: 0%; UbGFP stabilizer: 2%; USP2a inh: 12%; GFP derepression: 3%[9.22 µM]

Results for CCOc1ccc(C2C=C(c3ccc(C)cc3)Nc3nnnn32)cc1 (configuration not stated) ?
HBB splice mod: 2%[1.84 µM]; UbGFP stabilizer: 20%; GBA activity: inactive; USP2a inh: 8%; GFP derepression: 10%

What do the screens show for `O=C(NC1CCCCC1)C1CCN(S(=O)(=O)N2CCCCCC2)CC1`?
HBB splice mod: 0%[57.5 µM]; UbGFP stabilizer: 1%; GBA activity: >77; USP2a inh: -2%; GFP derepression: -3%

Assay outcomes (PubChem)
